# Source: PubChem BioAssay AID2599 (Sanford-Burnham Center for Chemical Genomics, 2010)
# Out of some 330,000 compounds screened, about 5,800 (1.8%) were called active. Many of the other results were omitted from the sample, so actives are more common in it than they were. Values without a mark were called inactive.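 The calls were made as follows: active = inhibition above about 50% at the single tested dose (limit read from the data); inactive = the rest.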
# Target: Sentrin-specific protease 6 (Homo sapiens) (UniProt Q9GZR1)
# Test: SENP6 protease inhibitors, primary screen, biochemical, luminescence, uHTS (AID 2599);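 also: plate controls were DMSO wells with enzyme for no effect and DMSO wells lacking enzyme for full effect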
# Conditions: Recombinant SENP6 catalytic domain, aminoluciferin luminescence; at 10 µM; active compounds read high
# Chain of Sentrin-specific protease 6 (Homo sapiens) (Q9GZR1 628-1112 limits assumed): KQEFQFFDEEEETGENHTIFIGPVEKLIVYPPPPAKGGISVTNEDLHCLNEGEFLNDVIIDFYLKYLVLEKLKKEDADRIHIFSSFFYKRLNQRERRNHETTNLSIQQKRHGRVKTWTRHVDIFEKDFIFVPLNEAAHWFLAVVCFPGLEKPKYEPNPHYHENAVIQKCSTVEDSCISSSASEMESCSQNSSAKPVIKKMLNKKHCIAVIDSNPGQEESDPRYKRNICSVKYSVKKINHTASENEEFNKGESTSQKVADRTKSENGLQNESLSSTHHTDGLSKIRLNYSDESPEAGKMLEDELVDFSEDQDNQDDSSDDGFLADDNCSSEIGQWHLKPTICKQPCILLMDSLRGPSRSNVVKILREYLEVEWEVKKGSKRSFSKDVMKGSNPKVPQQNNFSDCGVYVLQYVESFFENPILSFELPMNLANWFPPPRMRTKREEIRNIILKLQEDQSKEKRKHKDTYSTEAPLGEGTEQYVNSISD
row,Structure (SMILES),inhibition
1,CSCc1ccc(C(=O)Nc2cc(C)cc(C)c2)cc1,86% (active)
2,CCc1noc(C)c1C(=O)Nc1nc(-c2ccccc2)cs1,-13.3%
3,N=c1oc2ccccc2cc1C(=O)N/N=C/c1ccccc1,89.2% (active)
4,O=C(c1cccs1)N1CCC(c2nc3ccccc3s2)CC1,5.91%
5,O=C(CCC(=O)n1ncc2ccccc21)NCc1ccccc1Cl,15.9%
6,CCCc1cc(C(=O)Nc2ccc(Cl)cn2)cs1,86.5% (active)
7,O=C(NNS(=O)(=O)c1ccccc1C(F)(F)F)c1cc2ncc(C(F)(F)F)cc2s1,4.2%
8,COc1ccccc1N1CCN(S(=O)(=O)CCNC(=O)c2ccc(OC(C)C)cc2)CC1,-8.31%
9,CCC(=O)Nc1nnc(S(=O)(=O)N2CCCc3ccccc32)s1,-3.06%
10,O=C(COC(=O)c1ccc(F)cc1)Nc1ccc2c(c1)OCO2,-6.02%
11,CCn1c(SCC(=O)Nc2cccc(F)c2)nnc1-c1cc2cc(Br)ccc2o1,-0.574%
12,C1=C(CCNc2ncnc3c2cnn3-c2ccccc2)CCCC1,62.1% (active)
13,CCCCCc1ccc(-c2cn(Cc3ccc4ccccc4c3)nn2)cc1,-16.8%
14,COc1ccc(N2C(=O)CCC(C(=O)Nc3ccccn3)C2c2ccc(OC)c(OC)c2)cc1 (stereo not drawn),-4.43%
15,CCc1cccc(C)c1NC(=O)COC(=O)Cc1ccsc1,-15.1%
16,O=C(CSC(=S)N1CCOCC1)c1ccccc1,60.8% (active)
17,CCCCCC(O)(CCN1CCCCC1)c1ccccc1 (stereo not drawn),5.63%
18,COC(=O)c1c(C)oc(C)c1S(=O)(=O)NCc1ccc(Cl)cc1,-15.4%
19,CCSC1=NCCN1S(=O)(=O)c1ccc(F)cc1,-6.19%
20,CC(C)=C(NC(=O)c1ccccc1)C(=O)N/N=C(\C)c1ccccc1O,-21.8%
21,Cc1ccc(SCC(=O)Nc2ncc(C)s2)cc1,-5.14%

row,Structure (SMILES),inhibition
1,COc1cc(/C=C(\C#N)c2nc3ccccc3[nH]2)ccc1O,92.4% (active)
2,CC(NC(=O)c1cccc(S(=O)(=O)N2CCc3ccccc3C2)c1)c1ccco1 (stereo not drawn),-17.8%
3,Cc1nonc1C(=O)N/N=C/c1ccc(O)cc1,98.9% (active)
4,C/C(=N\NC(=O)c1ccccc1F)c1ccccn1,45%
5,O=C(CCNC(=O)c1ccccc1Cl)NCc1ccco1,-14.5%
6,Cc1cc(N/C=C\C(=O)c2ccc(Cl)c(Cl)c2)no1,-3.41%
7,CCOC(=O)c1sc(NC(=O)c2sc(C)nc2C)nc1C,15.3%
8,CCc1ccc(-c2cc(C(=O)NCc3ccco3)c3ccccc3n2)s1,-10.2%
9,COc1ccc(/C=N/n2c(C)cc(C)cc2=O)cc1,-12.1%
10,CN(C(=O)c1cccc(NC(=O)C2CCN(C(=O)OC(C)(C)C)CC2)c1)C1CCC1,-7.07%
11,COC(=O)C1=C(C)N(Cc2ccccc2)C(=NCCCOC(C)C)N[C@H]1c1ccccc1,-15.2%
12,CC(=C/c1ccccc1)/C=N/NC(=O)c1cc(C)oc1C,90.1% (active)
13,CN(C)C(CNC(=O)CCCOc1ccccc1)c1ccco1 (stereo not drawn),-5.38%
14,COc1cccc(-c2ccc3c(c2)S(=O)(=O)c2cccc(C(=O)O)c2C3=O)c1OC,-1.89%
15,CCN(CC)c1ccc(/C=N/NC(=O)CNC(=O)c2cccs2)cc1,-14.6%
16,O=c1[nH]c(CN2CCOCC2)nc2cc(Cl)ccc12,0.886%
17,COCCCNC(=O)Cn1c(=O)n(Cc2ccccc2Cl)c(=O)c2cc(OC)c(OC)cc21,-8.65%
18,O=C(Nc1ccc(NC(=O)c2ccc3c(c2)OCO3)cc1)c1cccc(Cl)c1,-11.5%
19,COc1ccccc1CN(C)C(=O)c1cc2ccccc2o1,-15.1%
20,Cc1ccc(NC(=O)[C@H](Cc2ccccc2)NC(=O)C2CCNCC2)cc1,-5.94%
21,NC(=O)Cc1nc2scc(-c3ccc(Cl)cc3)c2c(=O)[nH]1,-10.5%

row,Structure (SMILES),inhibition
1,CC(=O)N1C(=O)/C(=C2\SC(=S)N(NC(=O)c3ccc(O)cc3)C2=O)c2ccccc21,80.2% (active)
2,COCc1nnc(NC(=O)c2ccc3c(c2)OCO3)s1,13.6%
3,CCOc1ccc(C(c2c(C)[nH][nH]c2=O)c2c(C)[nH][nH]c2=O)cc1OCC,16.7%
4,O=S(=O)(Nc1ccc(O)c2ccccc12)c1ccc(OC(F)(F)F)cc1,74.9% (active)
5,Cc1cc(NC(=O)OC(C)C)ccc1-c1ccc(NC(=O)OC(C)C)cc1C,-24.2%
6,COc1cc(SC)ccc1C(=O)N(Cc1ccccc1)c1ccccc1,-10.9%
7,N#Cc1ccc(OCc2nnc(-c3ccc([N+](=O)[O-])cc3)o2)cc1,-4.94%
8,O=[N+]([O-])c1ccc(C=Nc2ccc(Cl)cc2Cl)s1,57.5% (active)
9,COc1ccc(CCNC(=O)C(=O)NCC2OCCN2S(=O)(=O)c2cccs2)cc1OC (stereo not drawn),-6.36%
10,CN(C)c1nnnn1-c1ccc(Cl)cc1,2.68%
11,Cn1c(Nc2cccc(Cl)c2)nc2ccccc21,21.9%
12,O=C(Nc1nccs1)C1CCN(S(=O)(=O)c2ccc(Cl)c(C(F)(F)F)c2)CC1,-4.6%
13,Cc1ccc(C(=O)COc2cccc(NC(=O)c3ccco3)c2)cc1,-16.4%
14,CCn1cc(-c2cc(C(=O)O)on2)c(C)n1,15.3%
15,CSc1ccccc1NC(=O)c1cc(Cl)sc1Cl,-4.94%
16,O=C(/C=C/NCc1ccc(F)cc1)c1ccccc1,-0.568%
17,COc1cccc(NC(=O)CN(C)CC(=O)Nc2ccc3c(c2)CCC3)c1,-11.1%
18,CCc1ccc(Oc2coc3cc(O)ccc3c2=O)cc1,14%
19,CC(C)Cc1cc(C(=O)Nc2cc(Br)ccc2O)no1,58.1% (active)
20,Cn1ccc(=Nc2ccc(NC(=O)c3ccc(N=c4ccn(C)c5ccc([N+](=O)[O-])cc45)cc3)cc2)cc1,0.718%
21,CC(=O)Oc1ccc(-c2nc3c(C)cccc3c(=O)o2)cc1,13.4%
